Results reported in PubChem BioAssay (NCATS).
Inconclusive results are not listed. Unmarked numbers belong to inactive results. Calls of active or inactive are those of the source. Unless noted, calls follow the shape of the full dose curve.

Legend:
[1] = Cell Viability - BJ (AID 421); details: BJ fibroblast viability, qHTS;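 also: potency is read from the fitted curve at half-maximal effect; cells exposed to compound for 40 hours at 37 °C before readout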
Outline: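 Cytotoxicity as drop in intracellular ATP (CellTiter-Glo, 20 min RT) after 40 hr compound exposure of BJ fibroblasts at 37 °C. Titrations scaled between DMSO and 100 uM tamoxifen, Hill-fitted for AC50.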

[2] = Cell Viability - Jurkat (AID 426;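 active = dose-dependent loss of cell ATP signal giving a full or clear fitted curve, ranked by lower potency value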;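 also: potency is read from the fitted curve at half-maximal effect; cells exposed to compound for 40 hours at 37 °C before ATP read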); details: qHTS
Outline: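 Luminescent ATP read-out (CellTiter-Glo, 20 min at room temperature) after 40 hr compound exposure at 37 °C of Jurkat E6-1 cells, 5000/well. Decreased ATP taken as cytotoxicity; AC50 from standard Hill equation.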

[3] = Cell Viability - Hek293 (AID 427;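 active = compounds whose dose-response curve shows a full or clear partial loss of cell viability, called from curve shape rather than a numeric limit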;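 also: potency is read from the fitted curve at half-maximal effect; cells exposed to compound for 40 hours at 37 °C before reading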); details: qHTS
Outline: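 Luminescent ATP content (CellTiter-Glo, 20 min at room temperature) was measured after a 40 hr, 37 °C compound exposure of HEK293 cells. AC50 values came from Hill-equation fits of qHTS concentration-response data normalized to DMSO and 100 uM tamoxifen.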

[4] = Cell Viability - HepG2 (AID 433); details: qHTS;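 also: potency is read from the fitted curve at half-maximal effect; cells exposed to compound for 40 hours; potency for ATP loss meaning cytotoxicity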
Outline: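 HepG2 cells, 1500 per well, treated 40 hr at 37 °C in complete medium; viability from intracellular ATP by CellTiter-Glo luminescence. Normalized to DMSO and 100 uM tamoxifen; AC50 from Hill fit of qHTS concentration-response.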

[5] = Cell Viability - MRC5 (AID 434); details: MRC5 lung fibroblast viability, qHTS;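 also: potency is read from the fitted curve at half-maximal effect; cells exposed to compound for 40 hours at 37 °C; potency reflects cytotoxicity seen as loss of intracellular ATP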
Outline: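 AC50 values come from Hill-equation fits of intracellular ATP loss, measured by CellTiter-Glo luminescence. Normal lung fibroblasts (MRC5) had 40 hr compound treatment at 37 C, normalized between DMSO and 100 uM tamoxifen.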

[6] = Cell Viability - SK-N-SH (AID 435); details: SK-N-SH neuroblastoma cell viability qHTS;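 also: potency is read from the fitted curve at half-maximal effect; compound exposure lasted 40 h at 37 °C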
Outline: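 SK-N-SH neuroblastoma cells (1500/well) treated 40 h at 37 °C in complete medium; viability read as cellular ATP by CellTiter-Glo luminescence. Normalized to DMSO and 100 uM tamoxifen; AC50 from Hill fits of qHTS concentration-response.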

[7] = target: Mitogen-activated protein kinase 10 (Mus musculus) (UniProt Q61831); test: JNK3 AlphaScreen Assay (AID 530; active = well fitted curve in either direction with a large enough effect, not every such curve was filed as active;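 also: kinase came from lysate of stimulated human HepG2 cells; signal reports phosphorylation of biotinylated GST-cJun 1-79 at Ser73 with 10 µM ATP; % is scaled to controls: 0 for no effect and ±100 for the full control effect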); details: JNK3 lysate, c-Jun phosphorylation; series mostly up to 57.1 µM
Outline: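 Kinase buffer: 20 mM Tris-HCl pH 7.6, 10 mM MgCl2, 1 mM DTT, 0.1 mM Na3VO4, 0.01% Tween-20; ATP 10 uM. Substrate biotin-GST-cJun(1-79), enzyme from activated HepG2 lysates. Detection by Ser73 phospho-antibody AlphaScreen.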

[8] = Cell Viability - N2a (AID 540; active = well fitted curve in the direction sought with a large enough effect; an effect the other way counts as inactive or inconclusive;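 also: cells exposed to compound for 40 h at 37 °C; nearly all actives have a fitted effect of over 45% in size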; also: potency is read from the fitted curve at half-maximal effect;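 as to activity change, negative = cytotoxicity: plate controls were DMSO alone for no effect and tamoxifen control for full effect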); details: N2a mouse neuroblastoma cell viability; activity change, negative = cytotoxicity: at 92.2 µM (top of the series)
Outline: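 N2a mouse neuroblastoma, 1500 cells/well, 5 hr settle; compound 40 hr, 37 °C; CellTiter-Glo 20 min RT; luminescence; Hill-fit AC50.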

[9] = Cell Viability - NIH 3T3 (AID 541; active = well fitted curve in the direction sought with a large enough effect; an effect the other way counts as inactive or inconclusive;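 also: cells exposed to compound for 40 hours; plate controls were DMSO alone for no effect and tamoxifen positive control for full effect; nearly all actives have a fitted effect of over 25% in size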); details: NIH 3T3 cell viability, qHTS; activity change, negative = cytotoxicity: at 92.2 µM (top of the series)
Outline: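 qHTS format; 40 hr compound exposure, 37 °C; CellTiter-Glo luminescence (cellular ATP) read-out after 20 min at RT. Decrease in ATP = cytotoxicity; AC50 from standard Hill fit.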

[10] = Cell Viability - HUV-EC-C (AID 542; active = well fitted curve in the direction sought with a large enough effect; an effect the other way counts as inactive or inconclusive;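 also: cells exposed to compound for 40 hours; nearly all actives have a fitted effect of over 35% in size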; also: potency is read from the fitted curve at half-maximal effect; as to activity change, negative = cytotoxicity: % is scaled to controls: 0 for no effect and ±100 for the full control effect); details: HUV-EC-C endothelial cell viability, qHTS; series mostly up to 92.2 µM
Outline: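 Luminescent ATP read-out (CellTiter-Glo, 20 min room temperature) after 40 hr compound treatment of HUV-EC-C cells at 37 °C. Concentration-response data fitted with the standard Hill equation to give AC50; tamoxifen and doxorubicin served as positive controls.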

| SMILES | Potency [1] | Potency [2] | Potency [3] | Potency [4] | Potency [5] | Potency [6] | outcome [7] | activity change, negative = cytotoxicity [8] | Potency [9] | Potency [10] | activity change, negative = cytotoxicity [9] | Potency [8] |
| --- | --- | --- | --- | --- | --- | --- | --- | --- | --- | --- | --- | --- |
| CCCCCCO | > 92 µM | > 92 µM | > 92 µM | > 92 µM | > 92 µM | > 92 µM | inactive | 4.85% | inactive | inactive |  |  |
| CC(=O)c1ccccn1 | > 92 µM | > 92 µM | > 92 µM | > 92 µM | > 92 µM | > 92 µM | inactive | -1.85% | inactive | inactive |  |  |
| C=C(C)C(=O)OCC(C)C | > 92 µM | > 92 µM | > 92 µM | > 92 µM | > 92 µM | > 92 µM | inactive | 1.04% | inactive | inactive |  |  |
| O=C(O[C@@H](C(=O)O)[C@@H](OC(=O)c1ccccc1)C(=O)O)c1ccccc1 | > 92 µM | > 92 µM | > 92 µM | > 92 µM | > 92 µM | > 92 µM | inactive | 4.68% | inactive | inactive |  |  |
| CCCCC/C=C/C=C/C=O | > 92 µM | 29.6 µM (active) | > 92 µM | > 92 µM | > 92 µM | > 92 µM | inactive | -106% (active) |  |  | -100% (active) |  |
| CCOc1ccccc1N | > 92 µM | > 92 µM | > 92 µM | > 92 µM | > 92 µM | > 92 µM | inactive | 1.87% | inactive | inactive |  |  |
| O=C(O)c1cccc(Cl)c1Cl | > 92 µM | > 92 µM | > 92 µM | > 92 µM | > 92 µM | > 92 µM | inactive | -7.38% | inactive | inactive |  |  |
| Nc1ccccc1S(=O)(=O)O | > 92 µM | > 92 µM | > 92 µM | > 92 µM | > 92 µM | > 92 µM | inactive | 4.97% | inactive |  |  |  |
| Cc1cc(C(=O)O)ccc1[N+](=O)[O-] | > 92 µM | > 92 µM | > 92 µM | > 92 µM | > 92 µM | > 92 µM | inactive | 4.23% | inactive | inactive |  |  |
| CCOC(=O)OCC | > 92 µM | > 92 µM | > 92 µM | > 92 µM | > 92 µM | > 92 µM | inactive | -11.2% | inactive |  |  |  |
| CC(C)C(C)C | > 92 µM | > 92 µM | > 92 µM | > 92 µM | > 92 µM | > 92 µM | inactive | 5.14% | inactive | inactive |  |  |
| CCCOCC(C)O (configuration not stated) | > 92 µM | > 92 µM | > 92 µM | > 92 µM | > 92 µM | > 92 µM | inactive | -5.54% | inactive | inactive |  |  |
| CC(=O)CC(C)C | > 92 µM | > 92 µM | > 92 µM | > 92 µM | > 92 µM | > 92 µM | inactive | -14.8% | inactive |  |  |  |
| Cc1cc(C2(c3cc(C)c(O)cc3C)OS(=O)(=O)c3ccccc32)c(C)cc1O | > 92 µM | > 92 µM | > 92 µM | > 92 µM | > 92 µM | > 92 µM | inactive | -2.09% | inactive |  |  |  |
| NC(=O)/N=N/C(N)=O | > 92 µM | > 92 µM | > 92 µM | > 92 µM | > 92 µM | > 92 µM | inactive | 10.3% | inactive | inactive |  |  |
| O=C(O)c1ccccc1[N+](=O)[O-] | > 92 µM | > 92 µM | > 92 µM | > 92 µM | > 92 µM | > 92 µM | inactive | 4.07% | inactive |  |  |  |
| C=CCn1c(=O)n(CC=C)c(=O)n(CC=C)c1=O | > 92 µM | > 92 µM | > 92 µM | > 92 µM | > 92 µM | > 92 µM | inactive | 0.0467% | inactive |  |  |  |

| SMILES | Potency [1] | Potency [2] | Potency [3] | Potency [4] | Potency [5] | Potency [6] | outcome [7] | activity change, negative = cytotoxicity [8] | Potency [9] | Potency [10] | activity change, negative = cytotoxicity [9] | Potency [8] |
| --- | --- | --- | --- | --- | --- | --- | --- | --- | --- | --- | --- | --- |
| CC(C)=C1CCC(C)CC1=O (configuration not stated) | > 92 µM | > 92 µM | > 92 µM | > 92 µM | > 92 µM | > 92 µM | inactive | -3.2% | inactive | inactive |  |  |
| CCCOCC(C)OCC(C)O (configuration not stated) | > 92 µM | > 92 µM | > 92 µM | > 92 µM | > 92 µM | > 92 µM | inactive | -9.53% | inactive |  |  |  |
| CCCCCCCCC/C=C/CC1CC(=O)OC1=O (configuration not stated) | > 92 µM | > 92 µM | > 92 µM | > 92 µM | > 92 µM | > 92 µM | inactive | 11.9% | inactive |  |  |  |
| Cc1ccccc1C=O | > 92 µM | > 92 µM | > 92 µM | > 92 µM | > 92 µM | > 92 µM | inactive | 2.15% | inactive |  |  |  |
| CC(=O)OC(C)C | > 92 µM | > 92 µM | > 92 µM | > 92 µM | > 92 µM | > 92 µM | inactive | 3.96% | inactive | inactive |  |  |
| CCCC(C)CO (configuration not stated) | > 92 µM | > 92 µM | > 92 µM | > 92 µM | > 92 µM | > 92 µM | inactive | 3.82% |  |  |  |  |
| CC1=C(/C=C/C(C)=C/C=C/C(C)=C\C=O)C(C)(C)CCC1 | 24.4 µM (active) | 22.2 µM (active) | 51.9 µM (active) | 66.1 µM (active) | 39.8 µM (active) | 31.7 µM (active) | inactive |  |  | 31.6 µM (active) | -120% (active) | 25.1 µM (active) |
| Nc1ccc(F)cc1F | > 92 µM | > 92 µM | > 92 µM | > 92 µM | > 92 µM | > 92 µM | inactive | -8.92% | inactive |  |  |  |
| CCNS(=O)(=O)c1ccc(C)cc1 | > 92 µM | > 92 µM | > 92 µM | > 92 µM | > 92 µM | > 92 µM | inactive | -13.9% | inactive | inactive |  |  |
| O=[N+]([O-])c1ccc(NCCO)c(OCCO)c1 | > 92 µM | > 92 µM | > 92 µM | > 92 µM | > 92 µM | > 92 µM | inactive | -0.601% | inactive |  |  |  |
| CCc1ccccc1 | > 92 µM | > 92 µM | > 92 µM | > 92 µM | > 92 µM | > 92 µM | inactive | -7.66% | inactive | inactive |  |  |
| Cc1ccccc1Br | > 92 µM | > 92 µM | > 92 µM | > 92 µM | > 92 µM | > 92 µM | inactive | -5.14% | inactive |  |  |  |
| Cc1ccc2cccnc2c1 | > 92 µM | > 92 µM | > 92 µM | > 92 µM | > 92 µM | > 92 µM | inactive | -6.28% | inactive |  |  |  |
| O=C(Cl)c1c(Cl)cccc1Cl | > 92 µM | > 92 µM | > 92 µM | > 92 µM | > 92 µM | > 92 µM | inactive | 1.05% | inactive | inactive |  |  |
| Nc1cccc(N)c1 | > 92 µM | > 92 µM | > 92 µM | > 92 µM | > 92 µM | > 92 µM | inactive | -0.534% | inactive |  |  |  |
| O=C(O)c1ccc(CO)o1 | > 92 µM | > 92 µM | > 92 µM | > 92 µM | > 92 µM | > 92 µM | inactive | -2.4% | inactive |  |  |  |
| CC(C=O)Cc1ccc(C(C)(C)C)cc1 (configuration not stated) | > 92 µM | > 92 µM | > 92 µM | > 92 µM | > 92 µM | > 92 µM | inactive | -7.79% | inactive | inactive |  |  |
